Inconclusive results are not listed. Calls of active or inactive are those of the source. Calls come from the whole dose curve; as a rule, active = well fitted curve in the direction sought with a large enough effect; inconclusive = small, poorly fitted or top-dose-only effect, or another doubt; inactive = no such curve, though single readings can be large; an effect the other way counts as inactive or inconclusive.
How the values were obtained:
[1] = qHTS of pediatric cancer cell lines to identify multiple opportunities for drug repurposing: Primary screen for OHS-50 cells (AID 1347103);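 note: plate controls were DMSO neutral control for no effect and bortezomib positive control for full effect; nearly all actives have a fitted effect of over 40% in size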
Procedure, shortened: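 Cells (500-1,000/well) rested 5 h, then received compounds for 48 h; metabolically active cells were measured by CellTiter-Glo luminescence. Final concentrations spanned up to 46 µM (MIPE, 11-point) or 0.59 nM-46 µM (NPC, 8-point) in primary screens, 11-point in follow-ups.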

[2] = qHTS of pediatric cancer cell lines to identify multiple opportunities for drug repurposing: Primary screen for RD cells (AID 1347104);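 note: plate controls were DMSO for no effect and bortezomib for full effect; nearly all actives have a fitted effect of over 55% in size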
Procedure, shortened: (§1)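 Quantitative HTS format: each compound titrated (MIPE 11 points from 0.78 nM, NPC 8 points from 0.59 nM) onto cells plated 5 hours earlier. After 48 h at 37 degrees C, CellTiter-Glo luminescence was recorded.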

[3] = qHTS of pediatric cancer cell lines to identify multiple opportunities for drug repurposing: Primary screen for MG 63 (6-TG R) cells (AID 1347105); note: % is set by controls: 0 for no effect and ±100 for the full control effect; nearly all actives have a fitted effect of over 50% in size
Procedure, shortened: as §1

[4] = qHTS of pediatric cancer cell lines to identify multiple opportunities for drug repurposing: Primary screen for control Hh wild type fibroblast cells (AID 1347106);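 note: series mostly up to about 46 µM; % is set by controls: 0 for no effect and ±100 for the full control effect; a drop in luminescence marks cytotoxicity and a rise apparent proliferation; nearly all actives have a fitted effect of over 55% in size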
Procedure, shortened: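 Cells (500-1,000/well) in growth media were settled 5 h at 37 degrees C, then given compounds for 48 h. Viability was read as CellTiter-Glo luminescence. Primary runs used MIPE at 11 points (0.78 nM-46 µM) and NPC at 8 points (0.59 nM-46 µM); follow-ups used 11 points.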

[5] = qHTS of pediatric cancer cell lines to identify multiple opportunities for drug repurposing: Primary screen for Rh30 cells (AID 1347107); note: series mostly up to about 46 µM; % is set by controls: 0 for no effect and ±100 for the full control effect; nearly all actives have a fitted effect of over 75% in size
Procedure, shortened: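 Viability after 48 h compound treatment at 37C, 500-1,000 cells/well, read as ATP luminescence with CellTiter-Glo. Primary screens used 11-point (MIPE, 0.78 nM-46 µM) or 8-point (NPC, 0.59 nM-46 µM) final concentrations; follow-up screens used 11-point dilutions.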

[6] = qHTS of pediatric cancer cell lines to identify multiple opportunities for drug repurposing: Primary screen for Rh41 cells (AID 1347108);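 note: series mostly up to about 46 µM; luminescence drop marks cytotoxic hits; nearly all actives have a fitted effect of over 70% in size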
Procedure, shortened: as §1

CCOC(=O)OCC/C(SC(=O)OCC)=C(\C)N(C=O)Cc1cnc(C)nc1N
inactive: Potency [1] | Potency [2] | Potency [3] | Potency [4] | Potency [5] | Potency [6]

CO[C@]1(NC(=O)CSC(F)F)C(=O)N2C(C(=O)O)=C(CSc3nnnn3CCO)CO[C@H]21
inactive: Potency [1] | Potency [2] | Potency [3] | Potency [4] | Potency [5] | Potency [6]

NCC[C@H](O)C(=O)N[C@@H]1C[C@H](N)[C@@H](O[C@H]2O[C@H](CN)[C@@H](O)[C@H](O)[C@@H]2O)[C@H](O)[C@@H]1O[C@H]1O[C@H](CO)[C@@H](O)[C@H](N)[C@@H]1O
inactive: activity change, negative = cytotoxic [1] 17.5% [at 0.73 µM] | activity change, negative = cytotoxic [2] 8.3% [at 0.597 µM] | activity change, negative = cytotoxic [3] -9.26% [at 0.597 µM] | activity change, negative = cytotoxic [4] -6.47% [at 0.597 µM] | activity change, negative = cytotoxic [5] 20.7% [at 0.597 µM] | activity change, negative = cytotoxic [6] 34.1% [at 0.597 µM]

CC(C)C(=O)Nc1cccc(C2CN3CCSC3=N2)c1 (stereo not drawn)
inactive: Potency [1] | Potency [2] | Potency [3] | Potency [4] | Potency [5] | Potency [6]

COc1ccc2c(c1)c(CC(=O)OC/C=C(\C)CC/C=C(\C)CCC=C(C)C)c(C)n2C(=O)c1ccc(Cl)cc1
inactive: Potency [1] | Potency [2] | Potency [3] | Potency [4] | Potency [5] | Potency [6]

O=C(Oc1ccccc1)c1ccccc1O
inactive: Potency [1] | Potency [2] | Potency [3] | Potency [4] | Potency [5] | Potency [6]

CCOC(=O)C(=O)CCc1ccccc1
inactive: Potency [1] | Potency [2] | Potency [3] | Potency [4] | Potency [5] | Potency [6]

CO/N=C(\C(=O)O)c1csc(NC(=O)CCl)n1
inactive: Potency [1] | Potency [2] | Potency [3] | Potency [4] | Potency [5] | Potency [6]

O=c1[nH]c(=O)n([C@H]2O[C@H](CO)[C@@H](O)[C@@H]2O)cc1/C=C\Br
inactive: Potency [1] | Potency [2] | Potency [3] | Potency [4] | Potency [5] | Potency [6]

CC(C)(C)c1cc(C=O)cc(C(C)(C)C)c1O
inactive: Potency [1] | Potency [2] | Potency [3] | Potency [4] | Potency [5] | Potency [6]

CC(C(=O)O)c1ccc(/C=C2\CCCCC2=O)cc1 (stereo not drawn)
inactive: Potency [1] | Potency [2] | Potency [3] | Potency [4] | Potency [5] | Potency [6]

C/C(=N/NC(=O)c1ccncc1)C(=O)O
inactive: Potency [1] | Potency [2] | Potency [3] | Potency [4] | Potency [5] | Potency [6]

Cc1ccc(C(C)OC(=O)C2(C)CCC(C(=O)O)C2(C)C)cc1 (stereo not drawn)
inactive: Potency [1] | Potency [2] | Potency [3] | Potency [4] | Potency [5] | Potency [6]

CCCc1ccc(OCC(=O)N2CCN(C(=O)COc3ccc(CCC)cc3OC)CC2)c(OC)c1
inactive: Potency [1] | Potency [2] | Potency [3] | Potency [4] | Potency [5] | Potency [6]

O=C(CCCl)NCc1ccccc1
inactive: Potency [1] | Potency [2] | Potency [3] | Potency [4] | Potency [5] | Potency [6]

CC(=O)Nc1ccc(S(=O)(=O)Nc2cc(C)on2)cc1
inactive: Potency [1] | Potency [2] | Potency [3] | Potency [4] | Potency [5] | Potency [6]

CCc1cccc2c(CCO)c[nH]c12
inactive: Potency [1] | Potency [2] | Potency [3] | Potency [4] | Potency [5] | Potency [6]

CCOC(=O)C(O)c1ccccc1 (stereo not drawn)
inactive: Potency [1] | Potency [2] | Potency [3] | Potency [4] | Potency [5] | Potency [6]

CO/N=C(/C(=O)N[C@@H]1C(=O)N2C(C(=O)O)=C(Cn3nnc(C)n3)CS[C@H]12)c1csc(N)n1
inactive: Potency [1] | Potency [2] | Potency [3] | Potency [4] | Potency [5] | Potency [6]

NS(=O)(=O)c1cc2c(cc1Cl)CN(C1CCCCC1)C2=O
inactive: Potency [1] | Potency [2] | Potency [3] | Potency [4] | Potency [5] | Potency [6]

CN1N=C(C(N)=O)CCC1=O
inactive: Potency [1] | Potency [2] | Potency [3] | Potency [4] | Potency [5] | Potency [6]

O=[N+]([O-])c1cncn1CCN1CCOCC1
inactive: Potency [1] | Potency [2] | Potency [3] | Potency [4] | Potency [5] | Potency [6]

CC(=O)OC/C=C(C)/C=C/C=C(C)/C=C/C1=C(C)CCCC1(C)C
inactive: Potency [1] | Potency [2] | Potency [3] | Potency [4] | Potency [5] | Potency [6]

CN1CC(=O)N2[C@H](c3ccc4c(c3)OCO4)c3[nH]c4ccccc4c3C[C@@H]2C1=O
inactive: Potency [1] | Potency [2] | Potency [3] | Potency [4] | Potency [5] | Potency [6]

Cc1ccc(C(=O)C(=O)O)cc1C
inactive: Potency [1] | Potency [2] | Potency [3] | Potency [4] | Potency [5] | Potency [6]

Cc1cc(O)c(C)c(C)c1O
inactive: Potency [1] | Potency [2] | Potency [3] | Potency [4] | Potency [5] | Potency [6]

Nc1ncnc2nc[nH]c12
inactive: Potency [1] | Potency [2] | Potency [3] | Potency [4] | Potency [5] | Potency [6]

CCCCC(O)/C=C(C)/C=C/C=C/C(=O)N1CCCC1=O (stereo not drawn)
inactive: Potency [1] | Potency [2] | Potency [3] | Potency [4] | Potency [5] | Potency [6]
